Results as given in PubChem BioAssay AID488969 (Vanderbilt High Throughput Screening Facility, 2010).
In all, about 110,000 compounds were measured (“z-score”: median about -0.1, highest 2% from about 2 on). The full list was thinned out, with the highest values kept by preference. The source made the active and inactive calls.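 Rule for the calls: active = z-score in the third read window above 3 or below -3; inactive = the rest.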

The compounds below were run against Metabotropic glutamate receptor 8 (Rattus norvegicus) (UniProt P70579) (assay: rat mGluR8 modulators via GIRK flux, primary screen, cell-based, thallium flux, HTS (AID 488969)). Conditions: HEK293 rat mGluR8, GIRK (G protein-gated inwardly rectifying potassium channel) thallium flux, FluoZin2; at 10 µM; stronger effect = higher value; submaximal glutamate (EC20) added with thallium.
Chain of Metabotropic glutamate receptor 8 (Rattus norvegicus) (P70579 whole entry, looked up): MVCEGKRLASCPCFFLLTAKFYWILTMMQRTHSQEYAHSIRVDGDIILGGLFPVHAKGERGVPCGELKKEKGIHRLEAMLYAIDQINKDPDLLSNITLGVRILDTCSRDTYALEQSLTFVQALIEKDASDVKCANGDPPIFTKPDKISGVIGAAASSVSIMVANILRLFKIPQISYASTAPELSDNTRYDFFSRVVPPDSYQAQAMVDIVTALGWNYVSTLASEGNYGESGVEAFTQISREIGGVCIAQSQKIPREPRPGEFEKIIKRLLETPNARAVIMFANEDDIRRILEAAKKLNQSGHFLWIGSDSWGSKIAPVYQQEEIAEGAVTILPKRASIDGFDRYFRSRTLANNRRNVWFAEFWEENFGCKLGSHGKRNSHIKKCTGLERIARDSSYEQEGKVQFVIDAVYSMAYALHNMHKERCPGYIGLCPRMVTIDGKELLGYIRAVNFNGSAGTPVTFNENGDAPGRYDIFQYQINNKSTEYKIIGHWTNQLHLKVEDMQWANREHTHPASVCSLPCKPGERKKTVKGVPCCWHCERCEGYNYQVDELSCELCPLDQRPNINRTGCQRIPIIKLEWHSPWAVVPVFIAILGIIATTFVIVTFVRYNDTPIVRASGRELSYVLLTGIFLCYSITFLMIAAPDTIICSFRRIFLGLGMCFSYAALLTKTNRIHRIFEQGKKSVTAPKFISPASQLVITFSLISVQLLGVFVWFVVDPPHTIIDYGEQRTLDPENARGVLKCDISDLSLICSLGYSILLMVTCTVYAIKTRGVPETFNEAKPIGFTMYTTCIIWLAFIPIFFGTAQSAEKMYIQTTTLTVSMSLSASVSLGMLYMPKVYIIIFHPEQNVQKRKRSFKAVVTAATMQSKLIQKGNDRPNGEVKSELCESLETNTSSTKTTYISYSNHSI
Compound `C[C@H](NC(=O)c1ccccc1Cl)C(=O)OCC(=O)N1CC2(C)CC1CC(C)(C)C2` (some centres not stated) has a z-score of 0.00588.
Compound `S=C(NCc1ccncc1)Nc1cccc(Cl)c1` has a z-score of -0.135.
Work on `Cn1nnnc1SCC(=O)N(C1CCCCC1)C1CCCCC1` yielded a z-score of 2.45.
With `Cc1cc(C)cc(-n2c(SC(C)C(=O)NCc3ccc4c(c3)OCO4)nc3ccccc3c2=O)c1` (configuration not stated) the z-score was -0.19.
Work on `O=C(NC(=S)Nc1ccccn1)c1ccc([N+](=O)[O-])cc1` yielded a z-score of 0.166.
For `COc1ccc(C(=O)n2nc(C)cc2C)cc1OC`, the z-score was -0.221.
With `O=C(CCCC(=O)NC1CCCC1)NC1CCCC1` the z-score was -0.0851.
`Cc1cc(NC(=O)CSc2nnc(-c3ccco3)o2)no1` gave a z-score of 0.184.
`COc1cc(NS(=O)(=O)c2cc(C)ccc2OC)c(OC)cc1Cl` gave a z-score of 0.494.
`CCc1cc2c(=O)c(-c3cnn(-c4ccccc4)c3)c(C)oc2cc1OCC(=O)Nc1ccc(F)c(F)c1` showed a z-score of 0.0216.
Work on `CCC(=O)N1CCN(c2ccccc2NC(=O)COc2ccccc2Cl)CC1` yielded a z-score of -1.24.
`COC(=O)c1sc(Nc2ccccc2)nc1C` showed a z-score of -0.75.
In the case of `NNc1nc2c(F)cccc2s1`, the z-score is reported as 0.0402.
`CCc1ccccc1NC(=O)CSc1nc2n[nH]c(C)c2c(=N)n1-c1cccc(OC)c1` showed a z-score of 0.747.
`Cc1noc(C)c1C(c1ccccc1)S(=O)(=O)c1ccccc1` (configuration not stated) gave a z-score of 0.53.
`CCOC(=O)C1=C(C)NC(=O)NC1c1cccc(O)c1` (configuration not stated) gave a z-score of -0.126.
`NS(=O)(=O)c1ccc(CCNC(=S)Nc2ccccc2)cc1` showed a z-score of -0.217.
Compound `COC(=O)Oc1cncc(C(=O)O)c1` has a z-score of -0.0704.
For `Cc1onc(-c2ccccc2)c1C(=O)NC(=S)Nc1sc2c(c1C#N)CCCC2`, the z-score was 4.1 (active).
For `CC1CCCN(Cc2cccc(Oc3ccccc3)c2)C1` (configuration not stated), the z-score was 6.29 (active).
In the case of `O=C(NN=C1c2ccccc2-c2ccccc21)c1ccccc1Br`, the z-score is reported as 5.82 (active).
`c1ccc2c(c1)CCCN2c1nc2ccccc2n2cnnc12` showed a z-score of -0.203.
For `CN(C#N)c1nc(Cl)nc(Nc2cccc(Cl)c2)n1`, the z-score was -0.113.
`CCOc1ccc(C(C)=O)cc1N1C(=O)C2C3C=CC(O3)C2C1=O` (configuration not stated) gave a z-score of -0.01.
For `COc1c(Cl)cc(Cl)cc1CNCCNCC(C)O` (configuration not stated), the z-score was 3.74 (active).
In the case of `CCCNc1c(N)c(=O)oc2ccccc12`, the z-score is reported as -1.25.
With `Cc1ccc(C(=O)NC(=S)Nc2ccc3c(c2)OCCO3)c(C)c1` the z-score was 2.7.
Work on `Cc1ccc(S(=O)(=O)NCCC(=O)NC2CCCC2)cc1` yielded a z-score of 0.757.
`O=C(CN1C2=NCCCN2c2ccccc21)c1ccc(Cl)cc1Cl` was tested, and the z-score was 0.287.
For `CCN(CC)c1ccc(C(=O)NC(=S)N2CCN(Cc3ccc4c(c3)OCO4)CC2)cc1`, the z-score was 10 (active).
`S=c1[nH]nc(-c2ccc3ccccc3n2)n1-c1cc(Cl)cc(Cl)c1` gave a z-score of 2.18.
In the case of `CCOC(=O)c1c(C)oc2ccc(O)c(CN3CCCCC3)c12`, the z-score is reported as 3.52 (active).
For `Cc1cccc(/C=c2\s/c(=C\C(=O)C(C)(C)C)[nH]c2=O)c1`, the z-score was 9.35 (active).
`CCOC1CC(C)(C)NC(=S)N1` (configuration not stated) showed a z-score of -0.234.
For `Oc1[nH]c2ccccc2c1N=NC(=S)NCC1CCCO1` (configuration not stated), the z-score was 3.01 (active).
`N#CC1=C(S)N(c2ccccc2)C(c2ccc(-c3cccc(Cl)c3)o2)NC1=O` (configuration not stated) showed a z-score of -0.292.
With `CCOC(=O)c1cc(C#N)c(Oc2ccc(F)cc2)nc1-c1ccccc1` the z-score was -0.0477.
`CN(C)c1ccc(NC(=O)c2ccc([N+](=O)[O-])cc2Cl)cc1` showed a z-score of -0.282.
For `O=C(Nc1ccc(C(F)(F)F)cc1)c1cc(-c2cccnc2)nc2ccc(Br)cc12`, the z-score was -0.0141.
`CCCCCOc1ccc(Br)cc1/C(C)=N/NC1=NCCN1` gave a z-score of 1.05.
Work on `COc1ccc(C2C(C(N)=O)=C(C)Nc3nc(-c4ccccc4)nn32)cc1OC` (configuration not stated) yielded a z-score of 0.875.
Work on `COc1ccc(C(=O)NC(=S)Nc2ccccc2F)cc1` yielded a z-score of 0.595.
In the case of `CC(=O)c1ccc(Sc2ccc(C(C)=O)cc2)cc1`, the z-score is reported as -0.316.
`Nc1ccccc1NC(=O)c1ccccc1N` showed a z-score of 0.194.
For `Cc1ccc(Nc2nc(N)c([N+](=O)[O-])c(NCc3ccco3)n2)cc1C`, the z-score was 0.169.
For `COc1ccc(-c2noc(CSc3nnc(Cc4ccccc4)n3-c3ccc(Cl)cc3)n2)cc1`, the z-score was 0.663.
`CC(=O)Nc1cccc2c1C(=O)N(c1ccc(C)cc1)C2=O` showed a z-score of 0.845.
Compound `CN1CCN(/C=N/c2c(C#N)cnn2C)CC1` has a z-score of 0.146.
Compound `COC(=O)c1sccc1NC(=O)CSc1ccc(Cl)cc1` has a z-score of 0.289.
With `O=C(CN1C(=O)c2ccccc2C1=O)N1CCN(c2ccccn2)CC1` the z-score was -0.293.
For `Cc1ccc(C2CC2c2n[nH]c(=S)n2-c2cccc(Cl)c2)cc1` (configuration not stated), the z-score was 0.358.
`C=CCNC(=O)c1ccc(Cl)cc1Cl` showed a z-score of 0.206.
`CCn1c(SC(C)C(=O)OC)nnc1-c1c[nH]c2ccccc12` (configuration not stated) gave a z-score of -0.657.
`COc1ccc(OC)c(N=c2oc3cc(O)ccc3cc2C(N)=O)c1` showed a z-score of 1.99.
Compound `CC(=O)C1=C(O)C(=O)N(c2cccc(C(=O)O)c2)C1c1ccc(F)cc1` (configuration not stated) has a z-score of -0.153.
`COc1ccc(NC(=O)[C@H](COCc2ccccc2)NC(=O)OC(C)(C)C)cc1` showed a z-score of 0.329.
With `O=C(/C=C/N1CCOCC1)c1ccc(-c2ccccc2)cc1` the z-score was -0.364.
With `CCN1CCN(C(=O)C2c3cc(OC)c(OC)cc3C(=O)N(C)C2c2ccc(SC)cc2)CC1` (configuration not stated) the z-score was 0.574.
`CC(C)CC(=O)NC(=S)Nc1ccc(Cl)cn1` showed a z-score of 2.96.
Compound `Cc1cc(C(=O)NCc2cc(C)n(C)n2)sc1-c1ccccc1` has a z-score of -0.62.
Compound `CSc1ncc(Cl)c(C(=O)NCc2ccc3c(c2)OCO3)n1` has a z-score of 0.575.
`CCOC(=O)C1=C(CC)Nc2ccccc2N=C1NC(=O)c1cc(S(=O)(=O)N(C)C)ccc1Cl` showed a z-score of 0.243.
For `Cc1ccccc1OCCCC(=O)Nc1ccc2c(c1)OCO2`, the z-score was 0.157.
`Cc1nc(C(F)(F)F)nc(Nc2ccc(Br)cc2)c1C#N` showed a z-score of -0.188.
`CC(C)OC(=O)c1cc2c(ccn2C)n1CC(=O)N(Cc1ccccc1)c1ccccc1` was tested, and the z-score was -0.243.
`COc1ccc(-c2nnn(CC(=O)N(C3CCCCC3)C(C)C(=O)NC3CCCC3)n2)cc1OC` (configuration not stated) gave a z-score of 1.3.
`Cc1ccc(C)c2[nH]c(=O)c(C(c3nnnn3Cc3ccccc3)N3CCc4ccccc4C3)cc12` (configuration not stated) showed a z-score of -0.148.
Compound `CCOc1cc2[nH]c(=S)n(CCN3CCCCC3CC)c(=O)c2cc1OCC` (configuration not stated) has a z-score of 1.73.
With `CN(CCc1ccccn1)S(=O)(=O)c1ccccc1F` the z-score was 0.185.
`S=c1[nH]nc(-c2ccccn2)n1/N=C/c1ccccc1` gave a z-score of -0.194.
`Cc1cc([N+](=O)[O-])ccc1-c1ccc(C2Nc3ccccc3C(=O)N2O)o1` (configuration not stated) was tested, and the z-score was 3.53 (active).
For `O=C(CN1CCCCC1)Nc1ccc(S(=O)(=O)N2CCOCC2)cc1`, the z-score was -0.0871.
In the case of `CC1CCN(c2ccc(/C=N/n3nnnc3N)cc2[N+](=O)[O-])CC1`, the z-score is reported as 3.58 (active).
In the case of `Cn1c(N2CCC(C(N)=O)CC2)nc2c1c(=O)n(Cc1ccc(Cl)cc1)c(=O)n2C`, the z-score is reported as -0.154.
Compound `CCc1ccc2[nH]c(=O)c(C(c3nnnn3Cc3ccco3)N3CCC(C)CC3)cc2c1` (configuration not stated) has a z-score of -0.27.
`CC(C)CCOP(=O)(c1ccccc1)c1ccccc1` gave a z-score of -2.77.
In the case of `N=c1c2c(-c3ccccc3)c(-c3ccccc3)n(Cc3ccccc3)c2ncn1CCCO`, the z-score is reported as 4.35 (active).
For `S=c1nc[nH]c2c1[nH]c1ccccc12`, the z-score was 0.0879.
In the case of `CCn1c(SCC(=O)Nc2cccc(C(C)=O)c2)nnc1C(C)C`, the z-score is reported as 2.28.
`COc1ccc(-c2cc(-c3ccccc3)c(C#N)c(SCC(=O)Nc3ncc(C)s3)n2)cc1` gave a z-score of -0.161.
With `COc1ccc(CC(=O)NNC(=O)CSc2nnc(Cc3ccc(OC)cc3)n2-c2ccccc2)cc1` the z-score was -0.277.
Compound `CCCC(=O)NC1C2CC3CC(C2)CC1C3` (configuration not stated) has a z-score of 0.313.
`COc1cccc(/C=N/n2c(-c3cccs3)n[nH]c2=S)c1` was tested, and the z-score was 3.25 (active).
`O=S(=O)(c1ccc(NC(=S)Nc2ccc3c(c2)OCO3)cc1)N1CCOCC1` was tested, and the z-score was 0.154.
For `Clc1cccc(Cl)c1Cn1cnc(=NCc2ccco2)c2[nH]cnc21`, the z-score was -0.33.
Work on `CCOc1ccccc1NC(=S)NC(=O)CCCOc1ccc(Cl)cc1Cl` yielded a z-score of -0.0571.
For `O=C1CCCN1c1ccc(S(=O)(=O)NCCc2ccc(Cl)cc2)cc1`, the z-score was 0.203.
With `O=c1oc(-c2ccc(Br)o2)nc2ccccc12` the z-score was 5.63 (active).
In the case of `Cc1ccccc1C(=O)Nc1ccccc1C(=O)N/N=C\c1ccco1`, the z-score is reported as 5.6 (active).
With `O=C(COc1ccc(Cl)cc1Cl)OCC(=O)N1CCCc2ccccc21` the z-score was -0.0629.
`COc1ccc(-c2nnc(NC(=O)C3=COCCO3)o2)cc1` showed a z-score of 0.731.
`O=C1OC(Cc2ccncc2)C(O)=C1C1=NCCCN1` (configuration not stated) showed a z-score of -0.135.
`Cc1ccc(OCCCN(C)C)c(Br)c1` gave a z-score of 1.17.
For `O=C(O)CC1C(=O)NCCN1Cc1ccc(F)c(F)c1` (configuration not stated), the z-score was -0.183.
`CC1=CCC(C(=O)O)C(C(=O)Nc2nc3ccc(S(C)(=O)=O)cc3s2)C1` (configuration not stated) showed a z-score of 0.387.
Work on `CCOC(=O)c1ccc(NC(=O)c2cc(OC)c(OC)c(OC)c2Br)cc1` yielded a z-score of 0.551.
`Cc1ccc(N=Nc2c(C)[nH]n(C(N)=S)c2=O)cc1C` was tested, and the z-score was -0.217.
Work on `CC(CN1CCOCC1)OC(=O)C(C)(c1ccccc1)c1ccccc1` (configuration not stated) yielded a z-score of 0.383.
With `COc1ccc(C(=O)NCc2ccccc2)cc1Br` the z-score was -0.234.
`COc1ccc(-c2cc(C(F)(F)F)c(C#N)c(SCC(=O)Nc3nc(C)co3)n2)cc1` gave a z-score of -0.185.
`Cc1ccc(Cn2cc(S(=O)(=O)c3ccc(Cl)cc3)c(=O)c3cc(F)ccc32)cc1` gave a z-score of -0.041.
In the case of `O=S(=O)(NCc1ccccc1)c1ccc(Cl)c(S(=O)(=O)NCc2ccccc2)c1`, the z-score is reported as 0.165.
With `CCOc1cc(N2CCOCC2)c(OCC)cc1NC(=O)COC(=O)CCc1c[nH]c2ccccc12` the z-score was 8.03 (active).
With `CC(=O)N1CCN=C1SCc1ccc(F)cc1` the z-score was 0.0688.
Compound `O=C(NN1C(=O)C2C3C=CC(C4CC34)C2C1=O)c1ccc(Cl)cc1Cl` (configuration not stated) has a z-score of -0.0308.
Compound `CC1(C)CC(=O)C2=C(C1)Nc1ccccc1NC2c1nc2ccccc2[nH]1` (configuration not stated) has a z-score of -0.113.
For `CC1CCc2c(C(=O)Nc3nccs3)csc2C1` (configuration not stated), the z-score was -0.208.
